A selection: hits, their analogues and other compounds. The true share with any hit is near 4.9%.
dFosB act = mouse delta FosB homodimer activation | P13346 | purified delta FosB, TAMRA-CDK5 oligo fluorescence polarization; percent of positive-control signal above neutral wells | activation, % at 25 µM | actives 0.99% (n = 340,000) | AID 493131;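 active = mean activation above about 17%, with every replicate also reaching it, limit read from the data, passing the limit was not always enough; inconclusive = only one of the two conditions met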
Target sequence (P13346 whole entry, looked up): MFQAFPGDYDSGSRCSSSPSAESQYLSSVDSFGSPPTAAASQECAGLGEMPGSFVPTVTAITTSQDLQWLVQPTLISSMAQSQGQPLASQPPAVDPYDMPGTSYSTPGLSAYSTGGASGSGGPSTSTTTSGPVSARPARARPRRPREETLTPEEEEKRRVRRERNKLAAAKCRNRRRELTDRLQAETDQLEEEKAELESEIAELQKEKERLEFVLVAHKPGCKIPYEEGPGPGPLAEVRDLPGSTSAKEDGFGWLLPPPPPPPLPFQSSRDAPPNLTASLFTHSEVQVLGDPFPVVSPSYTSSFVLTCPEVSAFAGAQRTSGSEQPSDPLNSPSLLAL
Platelet DG rel = platelet dense granule release activity; inhibition, %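 (compounds screened at 7.5 µM in platelet-rich plasma)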; human platelet-rich plasma, SFLLRN dense granule ATP release, luminescence; AID 1663; actives 0.22% (n = 300,000);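 active = mean replicate score, as percent of positive control, at or above 50; inconclusive = mean below 50 but at least one replicate at or above 50; inactive = mean and every replicate below 50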
HSP90 inh = HSP90 refolding inhibition in rabbit reticulocyte lysate. luciferase refolding luminescence, 3 h. inhibition, % at 5.6 µM. actives 0.91% (n = 290,000). AID 1789;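 active = inhibition above the screen-wide mean plus 3 SD, computed separately per campaign, cut at about 16% in these data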;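 note: inhibitors lower the luminescence because luciferase stays unfolded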
HSF1 inhib = HSF1 inhibition. activity change, negative = inhibition, % at 7.5 µM (by protocol). actives 0.77% (n = 300,000). NIH3T3-HGL HSE-luciferase, MG132-induced, luminescence 8 h; hits give low values;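 active = more than half of replicate wells show activity change below -50%, luminescence cut by over half; inconclusive = some wells, but at most half, below -50%; inactive = no replicate well below -50%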;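 note: luciferase reports HSF-1 transcriptional activity via heat shock element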
HSF-1 act = increases HSF-1 driven luciferase reporter signal. NIH3T3-HGL HSF-1 luciferase reporter, MG132, 8 h; 100% = twice DMSO control signal. activation, % at 9 µM. actives 1.7% (n = 300,000). AID 504408;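 active = mean replicate activation of at least 50% with a set share of replicates each reaching 50%; inconclusive = only one of those two conditions met; inactive = mean below 50% and too few replicates reaching it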
MPTP block = inhibitors of mitochondrial permeability transition pore | AID 602449 | inhibition, % at 10 µM | actives 1.4% (n = 360,000) | isolated mouse mitochondria, Ca2+ swelling absorbance, 30 min;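 active = inhibition of 50% or more, scaled per plate between neutral and stimulator controls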
Each line names hits and unclear results; the compound was inactive in the other large screens.

C/C(=N/NC(=O)c1ccc2c(c1)OCCO2)c1ccc([N+](=O)[O-])cc1	HSF1 inhib -67
COc1cc(C)c(S(=O)(=O)N2CCN=C2c2ccccc2)cc1C	HSF-1 act 56
CCOC(=O)CSc1nc2nc(Cl)c(Cl)nc2[nH]1	none (no result: dFosB act, Platelet DG rel, HSP90 inh, HSF1 inhib, HSF-1 act)
CC(=O)Nc1nnc(SCC(=O)c2ccc(F)cc2)s1	HSF-1 act 104
COc1ccc(-c2nnc(SCC(=O)N(C)C3CCS(=O)(=O)C3)n2CC(C)C)cc1 (stereo not given)	none (no result: dFosB act, Platelet DG rel, HSP90 inh, HSF1 inhib, HSF-1 act)
CN1CCSc2ccc(C(=O)Nc3ccc(Cl)cc3)cc21	HSF-1 act 122
CC(NC(=O)c1ccc(C(C)(C)C)cc1)C(c1cccs1)N1CCOCC1 (stereo not given)	HSF-1 act 69
CC1(c2ccc3ccccc3c2)NC(=O)N(CC(=O)N2CCCC(C(F)(F)F)C2)C1=O (stereo not given)	none (no result: Platelet DG rel, HSP90 inh, HSF1 inhib, HSF-1 act)
OC[C@@H]1CN(Cc2cccs2)C[C@H](n2cnc3c(NCc4ccco4)ncnc32)O1	none (no result: dFosB act, Platelet DG rel, HSP90 inh, HSF1 inhib, HSF-1 act)
COC(CNC(=O)c1ccc2c(c1)ncn2C1CCCCCC1)OC	none
C=C[C@@]1(C)CC(=O)[C@]2(O)[C@@]3(C)[C@@H](O)CCC(C)(C)[C@@H]3[C@H](O)[C@H](OC(C)=O)[C@@]2(C)O1	Platelet DG rel 89.6 (no result: HSP90 inh)
CC(C)C(=O)Nc1ccc(Cl)cc1-c1nc2ccccc2[nH]c1=O	none
CC(C)CCOc1ccc(C(=O)NN2C(=O)NC3(CCCCC3)C2=O)cc1	none (no result: HSP90 inh)
CC(=O)N1CCN(C(=O)c2ccc3oc(CCCc4ccccc4)nc3c2)CC1	none
CN1c2ccsc2/C(=N/Nc2ccc(F)cc2)CS1(=O)=O	none
COc1ccc(Cc2nc(C(=O)Nc3ccccc3)cs2)cc1	HSF-1 act 59 (no result: Platelet DG rel)
O=C1c2ccccc2C(=O)C1c1ccc(O)cc1	HSF-1 act 72
O=C(NCC12CC3CC(CC(C3)C1)C2)c1cc2n(n1)C(C(F)(F)F)CC(c1ccco1)N2 (stereo not given)	HSP90 inh 29.7
Cc1nc(SCC(=O)Nc2nc3ccccc3s2)c(C#N)c(C)c1C	HSP90 inh 67.9, HSF1 inhib -92.1
C=CCN1C(=O)/C(=C2/Sc3ccccc3N2C)SC1=Nc1c(C)n[nH]c1C	Platelet DG rel 52.6
Cc1cc(C(=O)Nc2ccc3ccccc3c2)c(C)o1	HSF-1 act 66
Cc1ccc(-c2nc3c(c(=O)[nH]c(=O)n3Cc3ccccc3)n2Cc2ccccc2)o1	HSF-1 act 62
O=C(Nc1ccc(Nc2ccccc2)cc1)Nc1ccccc1Cl	HSF-1 act 56
CCCC(CCC(=O)Nc1nccs1)C(=O)O (stereo not given)	HSF-1 act 52.7
O=C(CN1CCCC1)Nc1ccc2c(c1)CCC2	none
CCn1ncc(Br)c1C(=O)Nc1ccc(C(C)C)cc1	HSF-1 act 58.9
CC(=O)N1CCOc2ccc(S(=O)(=O)N3CCC(C(=O)NCc4ccc(C)cc4)CC3)cc21	none
CCOc1cc(/C=N/O)cc(Br)c1OCC	none
COc1ccc(C2Nc3ccccc3C(=O)N2NS(=O)(=O)c2ccc(C)cc2)cc1OC (stereo not given)	none
COc1cccc(-c2c(C#N)c(N)nc3c2c(=O)nc2sccn23)c1	none (no result: dFosB act, MPTP block)
CC(C)(C)NC(=O)Nc1ccc(F)c(Cl)c1	none
COc1cccc(CN(CC(=O)NCc2ccccc2)C(=O)c2csnn2)c1	none
COc1cc(-c2cc3nc(NCCOc4ccccc4)ccn3n2)cc(OC)c1OC	none (no result: dFosB act, Platelet DG rel, HSP90 inh, HSF1 inhib, HSF-1 act)
Cc1ccc(SCCCn2cncn2)cc1	HSF1 inhib -71
CCN1CCSc2ccc(C(=O)NCc3cc(Br)ccc3OC)cc21	none
CC(C)c1ccc(C2CC(c3ccc(Br)cc3)=NN2C(N)=S)cc1 (stereo not given)	dFosB act inconclusive, HSF-1 act 74
COc1ccc(-n2nc(C(=O)NCC(=O)NCc3ccccc3OC)c3ccccc3c2=O)c(OC)c1	HSF1 inhib -60
Cc1nn(C)c(C(=O)NC(=S)Nc2ccccc2O)c1Cl	none
c1ccc2c(NCC3CCCO3)nc(N3CCCCC3)nc2c1 (stereo not given)	none
N#C/C(=C\c1ccc[nH]1)C(=O)Nc1ccccc1[N+](=O)[O-]	HSF-1 act 61
COc1ccc(OC)c(NC2c3ccccc3C(=O)N2Cc2ccc3c(c2)OCO3)c1 (stereo not given)	HSF-1 act 51
O=C(NC1CCCN(Cc2ccc(Cl)cc2)C1)c1ccccc1-c1ncc[nH]1 (stereo not given)	none
O=C(Cn1nnc(-c2cccs2)n1)NCc1ccco1	none
CC1CN(Cc2c(O)ccc3c(=O)c(-c4ccccc4Cl)coc23)CC(C)O1 (stereo not given)	none
N/C(=N\OC(=O)COc1ccccc1)c1ccccn1	none
O=C(NN=C1CCCCCCCCCCC1)c1ccccc1F	HSF1 inhib -54.8
C=CCn1c(C)cc(C(=O)CSc2nc(N)cc(N)n2)c1C	HSF-1 act 66
N/C(=N\OC(=O)c1ccc2c(c1)OCO2)c1cccc([N+](=O)[O-])c1	HSF-1 act 58.6
CCN(CC)c1ccc(/C=C2/C(=O)N(c3ccc([N+](=O)[O-])cc3)N=C2N2CCOCC2)cc1	HSF-1 act 92 (no result: dFosB act, MPTP block)
Cc1cccc(C)c1NC(=O)CN(C)C(=O)CN1C(=O)NC(C)(C)C1=O	none (no result: Platelet DG rel, HSP90 inh, HSF1 inhib, HSF-1 act)
Cc1ccc(NC(=O)c2ccc(OC(=O)COc3ccc(Cl)cc3C)cc2)cc1	HSF-1 act 59
O=C(NC1CCCC1)C(c1ccc(F)cc1)N(C(=O)c1csnn1)C1CC1 (stereo not given)	none
CCCC[C@@H](CNC)NC[C@H](Cc1ccc(O)cc1)NCCc1ccc(OCC)cc1	HSF1 inhib -80
Cn1c(C(=O)N2CCN(c3ccc([N+](=O)[O-])cc3)CC2)cc2c(=O)[nH]c3ccccc3c21	dFosB act 23
COc1ccc(C(=O)CN2C(=O)c3ccccc3S2(=O)=O)cc1	HSF1 inhib -65 (no result: dFosB act)
CC[C@H](C)[C@H](NC(=O)c1ccc(Cl)cc1)C(=O)OCC(=O)c1c(N)n(C)c(=O)n(C)c1=O	none (no result: Platelet DG rel, HSP90 inh, HSF1 inhib, HSF-1 act)
Cc1ccc(NC(=O)c2ccccc2O)cc1	HSF-1 act 82.3
CC1CCN(CCCNC(=O)COc2cc(=O)n(C)c3ccccc23)CC1	HSF-1 act 56.9
CC(C)(C)[C@H]1C=C(C(=O)Nc2ccccc2)O[C@@H](OCCCCO)C1	HSF1 inhib -61 (no result: HSP90 inh)
Cc1cc(=O)oc2cc(OCC#N)ccc12	HSF1 inhib -56
N/C(=N\OC(=O)/C=C/c1ccc(Br)cc1)c1ccccn1	none
Cc1ccc(-c2cc(-c3ccccc3)c(C#N)c(Br)n2)cc1	none
CCNC(COC(=O)c1ccc([N+](=O)[O-])cc1)C1CCCCC1 (stereo not given)	none (no result: Platelet DG rel, HSP90 inh, HSF1 inhib, HSF-1 act)
CC(C)(C)C(=O)CSc1ccc(S(=O)(=O)N2CCN(Cc3ccccc3)CC2)cn1	none (no result: Platelet DG rel, HSP90 inh, HSF1 inhib, HSF-1 act)
